{
  "source": "PubChem BioAssay AID624134",
  "about": "(Broad Institute, 2012)",
  "note": "Among all 1,600 compounds or so, about 1,100 (69%) were called active. The set was probably picked from earlier hits. Only a sample is shown. Results with a measured potency or affinity are listed apart. Inconclusive results are not listed.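 Rule for the calls: active = signal drop with fitted half-maximal concentration no higher than twice the top valid tested concentration; inconclusive = flat curve with 30 to 70% signal loss, or poor fit; inactive = the rest, including signal rises and flat curves within 30%.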",
  "data": [
    {"assay": "loss of viability in HepG2 cells – cell-based, CellTiter-Glo, cherry-picked, cytotoxicity control for Shn3 inhibitor project, dose response (AID 624134);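 note: 0% = median of neutral control wells and -100% = median of positive control wells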", "details": "CellTiter-Glo ATP luminescence, 48 h; series mostly up to 35 µM; activity change, negative = cytotoxicity: at the top concentration", "values": [
      {"smiles": "COc1ccccc1-c1cc(C(F)(F)F)nc(S(=O)(=O)CCCC(=O)Nc2cccnc2Cl)n1", "activity change, negative = cytotoxicity": "10.7% [at 16 µM] (inactive)"},
      {"smiles": "CC(C)c1nnc(NC(=O)CCS(=O)(=O)c2nc(-c3cccs3)cc(C(F)(F)F)n2)s1", "activity change, negative = cytotoxicity": "-52.3% (inactive)"},
      {"smiles": "COC(=O)c1ccc(N2CCN(S(=O)(=O)c3ccc(C)cc3)CC2)c([N+](=O)[O-])c1", "activity change, negative = cytotoxicity": "-5.05% (inactive)"},
      {"smiles": "O=C1CC2(CCN(C(=O)c3ccccc3F)CC2)Oc2ccccc21", "activity change, negative = cytotoxicity": "-2.72% (inactive)"},
      {"smiles": "O=C(CSc1c2c(nc3ccc(Cl)cc13)CCCC2)NCc1ccco1", "activity change, negative = cytotoxicity": "-13.9% (inactive)"},
      {"smiles": "CSCCC(NC(=O)c1ccccc1)C(=O)OCC(=O)N(C)CCC#N", "note": "(configuration not stated)", "activity change, negative = cytotoxicity": "-5.72% (inactive)"},
      {"smiles": "CC[C@@H](C(=O)[C@@H](C)[C@@H](O)[C@H](C)CCc1ccc(C)c(O)c1C(=O)O)[C@H]1O[C@](CC)([C@H]2CC[C@](O)(CC)[C@H](C)O2)C[C@@H]1C", "activity change, negative = cytotoxicity": "25.4% (inactive)"},
      {"smiles": "Cc1cc(C)n2nc(SCc3cccc(S(=O)(=O)N(C)C)c3)nc2n1", "activity change, negative = cytotoxicity": "-6.75% (inactive)"},
      {"smiles": "CC(C)NCC(O)COc1cccc2ccccc12", "note": "(configuration not stated)", "activity change, negative = cytotoxicity": "-1.75% (inactive)"},
      {"smiles": "CCn1c(C)nc2cc(-c3nnc(-c4c(-c5ccccc5)noc4C)o3)ccc21", "activity change, negative = cytotoxicity": "-9.46% (inactive)"},
      {"smiles": "COc1ccc(N(C)C(=O)c2ccc3snnc3c2)cc1", "activity change, negative = cytotoxicity": "-7.24% (inactive)"},
      {"smiles": "COc1ccc(-c2ccc(Nc3ccc(S(=O)(=O)N4CCCC4)cc3)nn2)cc1OC", "activity change, negative = cytotoxicity": "-6.38% (inactive)"},
      {"smiles": "COC(=O)Oc1ccc(/C=C/C(=O)OC(C)C)cc1OC(=O)OC", "activity change, negative = cytotoxicity": "-16.1% (inactive)"},
      {"smiles": "Cc1ccc(C(=O)/C=C/c2ccc(-c3ccc(C)cc3)o2)cc1", "activity change, negative = cytotoxicity": "-19.4% (inactive)"},
      {"smiles": "CCc1c(C)nc2cc(-c3ccc(OC)c(OC)c3)nn2c1NCC1CC1", "activity change, negative = cytotoxicity": "-10.7% (inactive)"},
      {"smiles": "C=CS(=O)(=O)c1sc(Cl)c(N2CCOCC2)c1[N+](=O)[O-]", "activity change, negative = cytotoxicity": "-16.6% (inactive)"},
      {"smiles": "COc1ccc(-c2nsc3c(N4CCCCC4C)ncnc23)cc1", "note": "(configuration not stated)", "activity change, negative = cytotoxicity": "-2.42% (inactive)"},
      {"smiles": "CC(Cc1cccs1)NC(=O)Nc1ccc(F)cc1", "note": "(configuration not stated)", "activity change, negative = cytotoxicity": "-3.13% (inactive)"},
      {"smiles": "COc1ccc(CNC(=O)C(c2ccc(C)cc2)N(Cc2cccs2)C(=O)c2ccc3c(c2)OCCO3)cc1", "note": "(configuration not stated)", "activity change, negative = cytotoxicity": "-11.3% (inactive)"},
      {"smiles": "COc1ccc(C(O)c2nc(-c3cccc(F)c3)cs2)cc1", "note": "(configuration not stated)", "activity change, negative = cytotoxicity": "-10.4% (inactive)"},
      {"smiles": "O=C(C1=C[C@@H](C2CC2)C[C@@H](OCCCCO)O1)N1CCN(Cc2ccccc2)CC1", "activity change, negative = cytotoxicity": "-3.33% (inactive)"},
      {"smiles": "NC(=O)c1cc(N2C(=O)C=CC2=O)ccc1Cl", "activity change, negative = cytotoxicity": "-12.6% (inactive)"},
      {"smiles": "CC(C)C(NC(=O)c1ccc(Cl)cc1Cl)C(=O)N1CCN(S(=O)(=O)c2ccccc2)CC1", "note": "(configuration not stated)", "activity change, negative = cytotoxicity": "-15.1% (inactive)"},
      {"smiles": "O=C(Cc1ccccc1)NCCS(=O)c1ccc(Cl)cc1", "note": "(configuration not stated)", "activity change, negative = cytotoxicity": "0.411% (inactive)"},
      {"smiles": "Nc1nnc(SCC(=O)Nc2ccc(N3CCOCC3)cc2)s1", "activity change, negative = cytotoxicity": "14.7% (inactive)"},
      {"smiles": "CCCc1ccc(C(=O)NNc2cc(Cl)ccc2Cl)cc1", "activity change, negative = cytotoxicity": "-8.35% (inactive)"},
      {"smiles": "O=C(c1ccc(S(=O)(=O)c2ccc(F)cc2)c([N+](=O)[O-])c1)N1CCCCCC1", "activity change, negative = cytotoxicity": "-6.03% (inactive)"}
    ]}
  ]
}
